The whole screen tested about 5,500 compounds, of which about 2,000 (36%) were called active. Another 18% or so got no clear call; they are omitted. Cut-off read from the data, not from the text of the source: active = normalized growth mostly below about 0.91 (no sharp cut-off); inconclusive = no clear call, values can overlap the other calls; inactive = mostly above about 0.92. The list shows a part of the results.
Assay: chemical genetic growth profiling, strain panel (AID 1159580);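 note: tested at 20 µM; growth read once vehicle control cultures reached saturation at 30 °C; 1 = growth at the plate median or of vehicle wells; lower values mean less growth of the strain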
Settings: S. cerevisiae deletion strains, growth OD

Measured: normalized growth

CC12CCC(=O)C=C1CCc1ccccc12 (configuration not stated)
inactive: locus YAL021C, strain ccr4, stronger effect = lower value 0.992 | locus YAL026C, strain drs2, stronger effect = lower value 0.985 | locus YAL030W, strain snc1, stronger effect = lower value 0.984 | locus YBL061C, strain skt5, stronger effect = lower value 0.981 | locus YBR009C, strain hhf1, stronger effect = lower value 0.985 | locus YBR023C, strain chs3, stronger effect = lower value 0.979 | locus YBR171W, strain sec66, stronger effect = lower value 0.972 | locus YBR231C, strain swc5, stronger effect = lower value 0.985 | locus YBR279W, strain paf1, stronger effect = lower value 0.985 | locus YCL011C, strain gbp2, stronger effect = lower value 0.997 | locus YCL016C, strain dcc1, stronger effect = lower value 0.978 | locus YCL061C, strain MRC1, stronger effect = lower value 0.977 | locus YCL069W, strain vba3, stronger effect = lower value 0.986 | locus YCR088W, strain abp1, stronger effect = lower value 0.966 | locus YDL005C, strain med2, stronger effect = lower value 0.985 | locus YDL040C, strain nat1, stronger effect = lower value 0.967 | locus YDR001C, strain nth1, stronger effect = lower value 0.967 | locus YDR069C, strain doa4, stronger effect = lower value 0.984 | locus YDR137W, strain rgp1, stronger effect = lower value 1.05 | locus YDR159W, strain sac3, stronger effect = lower value 0.955 | locus YDR195W, strain ref2 0.947 | locus YDR297W, strain sur2, stronger effect = lower value 0.978 | locus YDR334W, strain swr1, stronger effect = lower value 0.959 | locus YDR335W, strain msn5, stronger effect = lower value 0.978 | locus YDR392W, strain spt3, stronger effect = lower value 0.825 | locus YEL003W, strain gim4, stronger effect = lower value 0.981 | locus YEL037C, strain rad23, stronger effect = lower value 0.972 | locus YEL061C, strain CIN8 (second series), stronger effect = lower value 0.966 | locus YER015W, strain faa2, stronger effect = lower value 0.986 | locus YER016W, strain bim1, stronger effect = lower value 0.972 | locus YER111C, strain swi4, stronger effect = lower value 0.972 | locus YFR010W, strain ubp6, stronger effect = lower value 0.99 | locus YGL167C, strain pmr1, stronger effect = lower value 0.97 | locus YGL173C, strain kem1, stronger effect = lower value 0.985 | locus YGL227W, strain vid30, stronger effect = lower value 0.979 | locus YGL240W, strain doc1, stronger effect = lower value 0.925 | locus YGL253W, strain hxk2, stronger effect = lower value 0.98 | locus YHR013C, strain ard1, stronger effect = lower value 0.941 | locus YHR027C, strain rpn1, stronger effect = lower value 0.994 | locus YHR142W, strain chs7, stronger effect = lower value 0.978 | locus YJL092W, strain hpr5, stronger effect = lower value 0.974 | locus YJL095W, strain BCK1 (second series), stronger effect = lower value 0.994 | locus YJL115W, strain asf1, stronger effect = lower value 0.977 | locus YJL129C, strain trk1, stronger effect = lower value 0.964 | locus YJL154C, strain vps35, stronger effect = lower value 0.972 | locus YJL164C, strain tpk1, stronger effect = lower value 0.984 | locus YJL166W, strain qcr8, stronger effect = lower value 0.977 | locus YJL187C, strain SWE1, stronger effect = lower value 0.982 | locus YKL160W, strain elf1, stronger effect = lower value 1 | locus YKR026C, strain gcn3, stronger effect = lower value 0.951 | locus YKR091W, strain srl3, stronger effect = lower value 0.971 | locus YLL001W, strain dnm1, stronger effect = lower value 0.968 | locus YLL026W, stronger effect = lower value 0.979 | locus YLL041C, strain sdh2, stronger effect = lower value 0.973 | locus YLR027C, strain aat2, stronger effect = lower value 0.99 | locus YLR221C, strain rsa3, stronger effect = lower value 1.01 | locus YLR258W, strain gsy2, stronger effect = lower value 0.992 | locus YLR262C, strain YPT6 (second series), stronger effect = lower value 1.07 | locus YLR320W, strain mms22, stronger effect = lower value 0.973 | locus YLR342W, strain FKS1, stronger effect = lower value 0.977 | locus YLR370C, strain arc18, stronger effect = lower value 0.984 | locus YLR384C, strain iki3, stronger effect = lower value 0.972 | locus YML120C, strain ndi1, stronger effect = lower value 0.984 | locus YMR058W, strain fet3, stronger effect = lower value 0.982 | locus YMR125W, strain sto1, stronger effect = lower value 0.969 | locus YMR129W, stronger effect = lower value 0.983 | locus YMR205C, strain PFK2, stronger effect = lower value 0.985 | locus YMR231W, strain pep5, stronger effect = lower value 0.977 | locus YNL071W, strain lat1, stronger effect = lower value 0.978 | locus YNL209W, strain ssb2, stronger effect = lower value 0.989 | locus YNL248C, strain rpa49, stronger effect = lower value 0.951 | locus YNL322C, strain KRE1 (second series), stronger effect = lower value 0.962 | locus YNR049C, strain mso1, stronger effect = lower value 0.98 | locus YOR001W, strain rrp6, stronger effect = lower value 0.994 | locus YOR070C, strain gyp1, stronger effect = lower value 0.992 | locus YOR080W, strain dia2, stronger effect = lower value 0.974 | locus YOR083W, strain WHI5, stronger effect = lower value 1 | locus YOR106W, strain vam3, stronger effect = lower value 1 | locus YOR265W, strain rbl2, stronger effect = lower value 0.984 | locus YOR270C, strain vph1, stronger effect = lower value 0.931 | locus YOR290C, strain snf2, stronger effect = lower value 0.933 | locus YPL051W, strain arl3, stronger effect = lower value 0.994 | locus YPL078C, strain atp4, stronger effect = lower value 0.977 | locus YPL106C, strain sse1, stronger effect = lower value 0.973 | locus YPL240C, strain hsp82, stronger effect = lower value 0.985
active: locus YER155C, strain BEM2 (second series), stronger effect = lower value 0.849 | locus YLR357W, strain rsc2, stronger effect = lower value 0.844

From PubChem BioAssay AID1159580 (chemical genetic matrix, 2015)
